Laboratory results taken from PubChem BioAssay (Tox21).
Where “and” joins values, the source holds several entries; their conditions need not be identical. Identical values can stand only once. Records with an inconclusive call do not appear. Unmarked numbers belong to inactive results. Calls of active or inactive are those of the source. The call rests on the fitted dose curve; in most records, active means well fitted cell-killing curve with a large enough effect in the repeat runs; inconclusive means weak or mixed curves; inactive means no such curve, though single readings can be large or run the other way.

Test: qHTS assay to identify small molecule antagonists of the androgen receptor (AR) signaling pathway - cell viability counter screen (AID 743033; further: nearly all actives have a fitted effect of over 45% in size)
Settings: AR-bla HEK293 viability, CellTiter-Glo luminescence, 16 h; series mostly up to 58.5 µM; activity change, negative = cytotoxicity: at the top concentration
On the % scale 0 is the no-effect control and ±100 the full control effect; potency means the concentration at half of the fitted maximal effect.

SMILES | activity change, negative = cytotoxicity | Potency
CC(C)(C)N(NC(=O)c1ccc(Cl)cc1)C(=O)c1ccccc1 | 4.16% | –
CN1CC[C@]23c4c5ccc(O)c4O[C@H]2[C@@H](O)C=C[C@H]3[C@H]1C5 | 0.55% | –
C[Si](Cn1cncn1)(c1ccc(F)cc1)c1ccc(F)cc1 | – | 14.3 µM (active)
CCOP(=S)(OCC)Oc1ccc(S(C)=O)cc1 (centres undefined) | 5.35% | –
O=C(O)C(O)C(O)C(=O)O (centres undefined) | 8.44% | –
C#C[C@]1(O)CC[C@H]2[C@@H]3CCC4=CC(=O)CCC4=C3C=C[C@@]21CC | 1.36% | –
O=C(Cc1ccccc1)OCCc1ccccc1 | 8.48% | –
Oc1cccc(Cl)c1 | -8.7% | –
C=CC(C)(CCC=C(C)C)OC(=O)c1ccccc1N (centres undefined) | 2.03% [at 78.9 µM] | –
NNCCO | -1.34% | –
Nc1ccc2c(c1)Cc1ccccc1-2 | -14.1% | –
Cc1nc2ccccc2c(=O)n1-c1ccccc1Cl | 0.261% | –
C[C@H](N)[C@H](O)c1ccc(O)c(O)c1 | 4.81% | –
O=C(NC(=O)c1cc(F)c(F)cc1Cl)Nc1cc(F)ccc1N1CCC(C(=O)O)CC1 | 1.24% | –
CCCCCCCCCCCC[N+](C)(C)CCOc1ccccc1 | – | 23.9 µM (active) and 15.5 µM (active)
CC(C)C1(C)N=C(c2ncccc2C(=O)O)NC1=O (centres undefined) | -11.8% | –
Cc1nnc(-c2ccccc2)c(=O)n1N | 6.2% | –

SMILES | activity change, negative = cytotoxicity | Potency
Nc1cccc2ccccc12 | – | inactive
COC1CC(=C(c2cccs2)c2cccs2)C[N+](C)(C)C1 (centres undefined) | -23.8% | –
CC(Cl)C(=O)O (centres undefined) | -2.01% [at 78.9 µM] | –
CN(C)C(=O)Nc1cccc(OC(=O)NC(C)(C)C)c1 | 1.79% | –
CN(C)c1ccc(N=O)cc1 | – | 12.3 µM (active) and 43.6 µM (active)
NC(=S)c1c(Cl)cccc1Cl | -0.66% | –
CCSCc1ccccc1OC(=O)NC | 8.18% | –
O=C(O)CCCOc1ccc(Cl)cc1Cl | – | inactive
CC[N+]1(CCOC(=O)C(O)(c2ccccc2)c2ccccc2)CCCCC1 | 4.53% | –
C[C@H]1[C@@H]2Cc3ccc(O)cc3[C@@]1(C)CCN2C | -0.15% [at 216 µM] | –
C=C(Cl)Cl | 0.115% [at 78.9 µM] | –
COc1cc(CC(C)N)c(OC)cc1Br (centres undefined) | – | inactive
O=C(Cl)OCCOCCOC(=O)Cl | 6.21% | –
CC(C)(C)NCC(O)c1cc(Cl)c(N)c(C(F)(F)F)c1 (centres undefined) | 3.1% | –
O=S(=O)(Cl)Cl | -0.601% | –
COC(=O)C1(O)c2ccccc2-c2ccccc21 | 0.0039% | –
OC[P+](CO)(CO)CO | -9.55% | –
